Measured values reported in PubChem BioAssay (NCI).
Compounds without any hit were thinned out: in the full panel of roughly 79,000, 15% have a hit. Cut-off read from the data, not from the text of the source: active = growth inhibition above about 70%; inactive = the rest.

Columns and labels:
[1] = NCI Yeast Anticancer Drug Screen. Data for the rad50 strain (AID 155);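 note: 0% = growth of vehicle-only cultures of the same strain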; settings: S. cerevisiae rad50 strain growth inhibition; at 50.0 µM; active compounds read high
Method in brief: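 Readout: growth inhibition relative to vehicle-treated cultures. Compound exposure was carried out in a genetically defined yeast strain deficient in DNA damage repair.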

[2] = NCI Yeast Anticancer Drug Screen. Data for the mec2-1 strain (AID 157); settings: S. cerevisiae mec2-1 strain, at 50.0 µM, active compounds read high
Method in brief: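 Using mec2-1 yeast: add compound, measure growth, express inhibition versus vehicle-treated cultures.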

[3] = NCI Yeast Anticancer Drug Screen. Data for the sgs1 mgt1 strain (AID 161);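 note: 0% = growth of cultures given vehicle only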; settings: S. cerevisiae sgs1 mgt1 strain, at 50.0 µM, active compounds read high
Method in brief: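 Percent growth inhibition was derived by comparing compound-exposed mutant yeast with vehicle-exposed cultures. The strain carries alterations in DNA damage repair.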

[4] = NCI Yeast Anticancer Drug Screen. Data for the cln2 rad14 strain (AID 165);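 note: 0% = growth equal to vehicle treated cultures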; settings: S. cerevisiae cln2 rad14 strain, at 50.0 µM, active compounds read high
Method in brief: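 Yeast strain cln2 rad14, bearing defects in cell cycle control and DNA repair, serves as the test system; values reflect growth inhibition compared with vehicle.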

[5] = NCI Yeast Anticancer Drug Screen. Data for the bub3 strain (AID 167); settings: S. cerevisiae bub3 mutant strain, at 50.0 µM, active compounds read high
Method in brief: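 Readout: yeast growth inhibition, expressed relative to vehicle-only wells. The test organism is a mutant strain from a panel with lesions in DNA repair or checkpoint genes.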

[6] = NCI Yeast Anticancer Drug Screen. Data for the mlh1 rad18 strain (AID 175); settings: S. cerevisiae mlh1 rad18 strain growth inhibition; at 50.0 µM; active compounds read high
Method in brief: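 Steps: expose repair-defective yeast to compound; measure growth; express inhibition against vehicle-treated controls.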

Measured: growth inhibition

OC1CC2CCCC2CC1O (stereo unspecified)
inactive: [1] -9.45% | [2] -29.7% | [3] -6.95% | [4] 6.35% | [5] -9.65% | [6] -0.75%

O=S(=O)(N/N=C(/CC/C(=N\NS(=O)(=O)c1ccccc1)c1ccccc1)c1ccccc1)c1ccccc1
inactive: [1] 27.7% | [2] 5.2% | [3] 11.7% | [4] 7.55% | [5] -2% | [6] 7.95%

CCOC(=O)c1cnc(=O)n(Cc2ccccc2)c1N
inactive: [1] -1.25% | [2] 0.65% | [3] 10.9% | [4] 0.45% | [5] 0.35% | [6] -8.15%

O=C(O)c1cc(C(=O)Nc2cccc3ccccc23)c(C(=O)O)cc1C(=O)Nc1cccc2ccccc12
inactive: [1] 14.6% | [2] 24.1% | [3] 17.6% | [4] -5.4% | [5] 6.4% | [6] 22.8%

O=C(NO)Oc1cccc2ccccc12
inactive: [1] 9.7% | [2] 0.55% | [3] 0.25% | [4] 6.75% | [5] -3.3% | [6] 5.85%

COC(=O)/C=C1\CCC2C3CC=C4C=C(N5CCCC5)CCC4(C)C3C(=O)CC12C (stereo unspecified)
inactive: [1] -7.6% | [2] 16.1% | [3] 18.6% | [4] -9.6% | [5] -12.4% | [6] -18.2%

Clc1ccccc1NCSC1=NCCS1
inactive: [1] 5.95% | [2] -15.8% | [3] 3.9% | [4] -19.6% | [5] -3.85% | [6] 20.8%

Cc1cc(Cl)ccc1NC(=O)NC(C)(C)COC(=O)Nc1cccc(Cl)c1
inactive: [1] 26% | [2] -7.3% | [3] 23.4% | [4] 9.15% | [5] 16.1% | [6] 27.9%

c1ccc(Sc2nc(Sc3ccccc3)nc(Sc3ccccc3)n2)cc1
inactive: [1] -23.9% | [2] -16.4% | [3] -15.2% | [4] 17.9% | [5] -20.1% | [6] -31.7%

O=C1N[C@H](Cc2cnc[nH]2)C(=O)N2CCC[C@@H]12
inactive: [1] 15.2% | [2] -3.55% | [3] 8.75% | [4] 16.1% | [5] 9.75% | [6] 23.7%

O=[N+]([O-])c1nccn1CCC[n+]1ccc2ccccc2c1
inactive: [1] -25.4% | [2] -7.7% | [3] -8.6% | [4] -2% | [5] -13.8% | [6] -17%

c1ccc2c[n+]3cc4ccccc4cc3cc2c1
inactive: [1] 30.9% | [2] 23.4% | [3] 53.7% | [4] 31.3% | [5] 33% | [6] 56.1%

COc1cc(OC)cc(Oc2nc3ccc(C(F)(F)F)cc3nc2-c2ccccc2)c1
inactive: [1] -33.1% | [2] -44.8% | [3] -7.85% | [4] -28.3% | [5] -27.4% | [6] -14.3%

O=C1Cc2c([nH]c3c(Cl)cccc23)-c2ccccc2N1
inactive: [1] -4.65% | [2] 14.6% | [3] -19.2% | [4] 21.8% | [5] 4.5% | [6] -23.4%

C[n+]1cccc(/C=C/C(=O)Nc2ccccc2)c1
inactive: [1] 5.8% | [2] 7% | [3] -24.1% | [4] 5.95% | [5] 12.1% | [6] 19.4%

O=C1OCC2Cc3ccccc3C(c3ccccc3)=C12 (stereo unspecified)
inactive: [1] -3.85% | [2] -6.3% | [3] -1.3% | [4] -31.5% | [5] 11.3% | [6] -1%

C=C1C(C2(C)C=CC(=O)OC3(C)COC(=O)CC32)C(OC=O)C(OC(=O)C(O)C(C)CC)C2(C)C(c3ccoc3)CC(OC(C)=O)C12O (stereo unspecified)
inactive: [1] 7.9% | [2] -5.2% | [3] -4.65% | [4] -0.45% | [5] 16.3% | [6] -21.4%

CC(=O)NN
inactive: [1] -5.25% | [2] 0.45% | [3] -0.8% | [4] -1.65% | [5] 11.5% | [6] -16.1%

Cc1ccc(C(=O)CC(C#N)c2ccccc2)cc1 (stereo unspecified)
inactive: [1] 25.6% | [2] 17.4% | [3] 13.4% | [4] 18.1% | [5] 5.55% | [6] 12.7%

Cc1sc2nc3n(c(=O)c2c1C)N=CN(c1ccccc1)C3
inactive: [1] 3% | [2] 4% | [3] 2.1% | [4] -12.8% | [5] -3.5% | [6] -16.7%

Cc1cccnc1C(=O)O.[Cu+2]
inactive: [1] -9.55% | [2] -0.45% | [3] -29.1% | [4] -45.2% | [5] -32.8% | [6] -7.4%

O=C(Nc1ccc(Br)cc1)c1cc(Cl)cc(Cl)c1Br
inactive: [1] -23.4% | [2] 17.9% | [3] -16.8% | [4] -11.6% | [5] 2.85% | [6] 27.7%

S=C(Nc1ccccc1)Nc1ccccn1
inactive: [1] 10.1% | [2] -29.6% | [3] 4.05% | [4] -30.8% | [5] -4.35% | [6] 4.25%

C#CC(OC(=O)c1cc([N+](=O)[O-])cc([N+](=O)[O-])c1)C1OC(C)(C)OC1C1COC(C)(C)O1 (stereo unspecified)
inactive: [1] 27% | [2] 26.4% | [3] 57.1% | [4] -1% | [5] 7.25% | [6] 58.5%

Cc1nc2ccccc2s1
inactive: [1] 25.1% | [2] 48.2% | [3] 7.9% | [4] 29% | [5] -1.35% | [6] 4.05%

COC(=O)/C(=C\Nc1cccc(C)n1)S(=O)(=O)c1ccc(C)cc1
inactive: [1] -33.9% | [2] -1.55% | [3] 18.5% | [4] -21.5% | [5] 7.3% | [6] 12.8%

C#CC[N+](CC)(CC)CC
inactive: [1] 2.6% | [2] -11.9% | [3] -11.3% | [4] -84% | [5] -3.3% | [6] -13.2%

COc1cc2ccc(/C=C/C(=O)c3ccc4c(c3)OCO4)cc2cc1OC
inactive: [1] -7.3% | [2] -3.75% | [3] 3.25% | [4] 22.4% | [5] 6.4% | [6] -4.65%

COc1ccc(OC)c(NC(=O)NN(C)C)c1
inactive: [1] -31.4% | [2] -38.8% | [3] -2.25% | [4] 7.95% | [5] -21.1% | [6] -21.6%

O=C(NCC(CC(NC(=O)c1ccccc1)C(=O)O)NC(=O)c1ccccc1)c1ccccc1 (stereo unspecified)
inactive: [1] -20.5% | [2] -4.85% | [3] -11.4% | [4] 16% | [5] -5.9% | [6] 0.9%

CCCCCCC(=O)N1SC(NC(=O)OC)=Nc2ccccc21
inactive: [1] 5.55% | [2] 7.3% | [3] 27.6% | [4] 36.5% | [5] 69.7% | [6] 41%

COc1ccc(/C=C2\CCC(Cc3ccccc3)(CN(C)C)C2=O)cc1 (stereo unspecified)
inactive: [1] 19.6% | [2] -15.3% | [3] 25.3% | [4] 3.7% | [5] -11.8% | [6] -72.4%

c1ccc(C2(c3ccccc3)SC2(c2ccccc2)c2ccccc2)cc1
inactive: [1] -13.9% | [2] -7.75% | [3] -11.1% | [4] -24.1% | [5] 2.15% | [6] -6.65%

O=c1ncc2ccccc2[nH]1
inactive: [1] -19.9% | [2] -10.7% | [3] -9.6% | [4] -4.3% | [5] -12.8% | [6] -23.9%

C[CH2][Sn]([CH2]C)([O]P(=O)(C[Si](C)(C)C)c1ccccc1)[O]P(=O)(C[Si](C)(C)C)c1ccccc1 (stereo unspecified)
inactive: [1] 0% | [2] 8.7% | [3] 4.2% | [4] 24% | [5] 53.2% | [6] 17.2%

CC1=C(C(=O)Nc2cc(C)ccn2)CCO1
inactive: [1] 4.55% | [2] -11.4% | [3] -7.2% | [4] -33% | [5] 11.7% | [6] 15%

CC1(O)c2ccccc2-c2c1n([O-])c1ccccc1[n+]2=O (stereo unspecified)
inactive: [1] 7.9% | [2] -6.2% | [3] 12.2% | [4] -43.9% | [5] -1.8% | [6] 3.9%

CCCCNC(=O)c1ccc(C(C)C)cc1
inactive: [1] 9.2% | [2] -0.95% | [3] 0.4% | [4] -4.15% | [5] -0.9% | [6] -5.05%

c1ccc(CCCCc2ccccn2)cc1
inactive: [1] 32% | [2] -13.1% | [3] 31.6% | [4] 0.2% | [5] 27.4% | [6] 25%

COC(=O)/C=C(/C(=O)OC)C1(C)c2cc(C(=O)OC)c(C(=O)OC)c(N)c2C(=N)N1c1ccccc1 (stereo unspecified)
inactive: [1] -3.75% | [2] 25.9% | [3] 1% | [4] -12.4% | [5] -5.15% | [6] -0.9%

O=C(O)c1ccc([N+](=O)[O-])cc1C(=O)c1cccs1
inactive: [1] 0.7% | [2] -7.75% | [3] 4.6% | [4] -2.35% | [5] 5.6% | [6] -0.05%
